The target in assay [1] is Bile acid receptor (Homo sapiens) (UniProt Q96RI1). Description: ATG_IR1_CIS: Attagene CIS-FACTORIAL HepG2 Assay for human Nuclear Receptor Subfamily 1 Group H Member 4 (NR1H4), IR1 submotif (AID 2282946; active means hit-call score of the fitted dose curve at least 0.9, where 1 is the maximum; inactive means score below 0.9). As to conditions: IR1 reporter transcription, actives raise or lower the signal. The method in brief:
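Transient MRTU transfection, HepG2; 24 h dosing; RNA → RT-PCR → 6-FAM primer extension → HpaI digest → capillary electrophoresis fluorescence. Gain/loss of signal fitted relative to DMSO.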

For assay [2], the target named is Hypoxia-inducible factor 1-alpha (Homo sapiens) (UniProt Q16665). Description: ATG_HIF1a_CIS: Attagene CIS-FACTORIAL HepG2 Assay for human Hypoxia Inducible Factor 1 (HIF1A) (AID 2282951; active means hit-call score of the fitted dose curve at least 0.9, where 1 is the maximum; inactive means score below 0.9). Conditions: HepG2 Attagene cis-factorial HIF1a reporter transcription; actives raise or lower the signal. The method in brief:
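Transient MRTU transfection of human HepG2 liver cells, 24 h compound treatment, then total RNA isolation, oligo(dT) reverse transcription, PCR amplification, fluorescent labelling and capillary electrophoresis of reporter fragments. Gain or loss relative to DMSO.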

Assay [3] can be described thus: ATG_PPRE_CIS: Attagene CIS-FACTORIAL HepG2 Assay for human Peroxisome Proliferator-activated Response Element (PPRE) (AID 2282958; active means hit-call score of the fitted dose curve at least 0.9, where 1 is the maximum; inactive means score below 0.9). As to conditions: HepG2 PPRE cis-element reporter, Attagene transcription factor profiling; actives raise or lower the signal. Summed up: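 HepG2, transient MRTU transfection (cis promoter elements, endogenous TFs). 24 h dosing. RNA → oligo(dT) RT → PCR → 6-FAM primer extension → HpaI digest → CE. Bidirectional fit vs DMSO.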

For assay [4], the target named is Nuclear receptor subfamily 1 group I member 3 (Homo sapiens) (UniProt Q14994). Description: ATG_CAR_TRANS: Attagene TRANS-FACTORIAL HepG2 Assay for human Constitutive Androstane Receptor (CAR) (AID 2282969).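 Further: activators raise reporter mRNA above DMSO so AC50 marks induction.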 As to conditions: HepG2 Attagene TRANS-FACTORIAL CAR reporter. The method in brief:
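HepG2 cells transiently transfected with multiplexed GAL4-UAS reporter units expressing chimeric NR-Gal4 proteins; compound exposure 24 h. Reporter mRNA measured by RT-PCR, 6-FAM labelling, HpaI digestion and capillary electrophoresis; gain-of-signal fitted against DMSO baseline.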

The nature of assay [5]: ATG_GAL4_TRANS: Attagene TRANS-FACTORIAL HepG2 Assay for GAL4 (Internal Marker) (AID 2282976). Conditions: HepG2 Attagene TRANS GAL4 internal marker reporter. The method in brief: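 Background-control readout: GAL4-UAS reporter transcript in transiently transfected HepG2 cells after 24 h compound exposure. Measured by RT-PCR, 6-FAM primer extension, HpaI digest and capillary electrophoresis; gain-of-signal fit versus DMSO.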

The target of assay [6] is Glucocorticoid receptor (Homo sapiens) (UniProt P04150). Description: ATG_GR_TRANS: Attagene TRANS-FACTORIAL HepG2 Assay for human Glucocorticoid Receptor (GR) (AID 2282978).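 Further: activators score as hits since higher reporter transcript over DMSO is fitted.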 Conditions: HepG2 Attagene TRANS GR reporter, mRNA transcription. The method in brief:
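Fluorescent capillary-electrophoresis quantitation of reporter mRNA is the readout, taken 24 h after dosing human HepG2 cells carrying transiently transfected GAL4-UAS reporter units activated by chimeric NR-GAL4 fusions; activity scored as induction over DMSO.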

For assay [7], the target named is Bile acid receptor (Homo sapiens) (UniProt Q96RI1). Description: ATG_FXR_TRANS: Attagene TRANS-FACTORIAL HepG2 Assay for Farnesoid X Receptor (FXR) (AID 2282979).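 Further: hits raise reporter mRNA above DMSO so AC50 marks FXR activation.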 Conditions: HepG2 Attagene TRANS FXR-GAL4 reporter transcription. Summed up: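 HepG2 cells were transiently transfected with GAL4-UAS reporters driven by chimeric NR-Gal4 proteins and dosed for 24 h. Reporter mRNA was quantified by RT-PCR, fluorescent labelling, HpaI digestion and capillary electrophoresis, with gain of signal scored versus DMSO.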

Assay [8] has as its target Oxysterols receptor LXR-alpha (Homo sapiens) (UniProt Q13133). Description: ATG_LXRa_TRANS: Attagene TRANS-FACTORIAL HepG2 Assay for human Liver X Receptor alpha (LXRa) (AID 2282980). As to conditions: HepG2 Attagene TRANS reporter, LXRa transactivation. The method in brief:
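HepG2 cells transiently transfected with GAL4-UAS reporter units for chimeric NR-Gal4 proteins, exposed to chemicals for 24 h. Reporter mRNA quantified by RT-PCR and capillary electrophoresis; gain of signal fitted relative to DMSO.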

Assay [9] has as its target Nuclear receptor subfamily 4 group A member 2 (Homo sapiens) (UniProt P43354). Description: ATG_NURR1_TRANS: Attagene TRANS-FACTORIAL HepG2 Assay for human Nuclear Receptor Related Protein 1 (NURR1) (AID 2282985). As to conditions: HepG2 Attagene TRANS reporter, mRNA readout. The method in brief:
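HepG2 cells transiently transfected with GAL4-UAS reporter units and chimeric NR-Gal4 constructs; chemical exposure 24 h. Reporter mRNA quantified by RT-PCR, fluorescent labelling and capillary electrophoresis; gain of signal fitted relative to DMSO baseline.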

In assay [10] the target is human Peroxisome Proliferator-activated Receptor alpha (PPARa), PPARA (gene 5465) (UniProt Q07869). Description: ATG_PPARa_TRANS: Attagene TRANS-FACTORIAL HepG2 Assay for human Peroxisome Proliferator-activated Receptor alpha (PPARa) (AID 2283001).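 On AC50: potency for gain of reporter signal over DMSO so agonist or activator.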 The method in brief: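 HepG2 cells transiently transfected with multiplexed GAL4-UAS reporter units and chimeric NR-Gal4 constructs were dosed for 24 h. Reporter mRNA was measured by RT-PCR with fluorescent labelling and capillary electrophoresis; gain of signal fitted against DMSO.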

Assay [11] has as its target human Peroxisome Proliferator-activated Receptor delta (PPARd), PPARD (gene 5467) (UniProt Q03181). Description: ATG_PPARd_TRANS: Attagene TRANS-FACTORIAL HepG2 Assay for human Peroxisome Proliferator-activated Receptor delta (PPARd) (AID 2283002). Summed up:
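Multiplexed trans-activation format: HepG2 liver cells expressing exogenous NR-Gal4 chimeras and GAL4-UAS reporters were exposed for 24 h. Reporter mRNA was detected by RT-PCR with capillary electrophoresis fluorescence; activity fitted as gain of signal relative to DMSO.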

Assay [12] addresses Peroxisome proliferator-activated receptor gamma (Homo sapiens) (UniProt P37231). Description: ATG_PPARg_TRANS: Attagene TRANS-FACTORIAL HepG2 Assay for human Peroxisome Proliferator-activated Receptor-gamma (PPARg) (AID 2283007). Summed up: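 Transient transfection of HepG2 with GAL4-UAS-driven reporter units; chemical dosing 24 h; total RNA → oligo(dT) RT → PCR with reporter primers → 6-FAM primer extension → HpaI digest 2 h 37 C → capillary electrophoresis. Positive direction vs DMSO.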

Assay [13] has as its target human Vitamin D Receptor (VDR), VDR (gene 7421) (UniProt P11473). Description: ATG_VDR_TRANS: Attagene TRANS-FACTORIAL HepG2 Assay for human Vitamin D Receptor (VDR) (AID 2283022). The method in brief:
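HepG2 cells were transiently transfected with GAL4-UAS reporter units and a chimeric VDR-Gal4 construct, then dosed for 24 hours. Reporter mRNA was quantified by RT-PCR, fluorescent labeling, HpaI digestion and capillary electrophoresis; gain of signal analysed vs DMSO.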

A short description of assay [14]: TOX21_p53_BLA_p3_viability: Viability Assessment in the Tox21 HCT-116 p53 Agonism Beta-lactamase Assay, Phase 3 (AID 2283593).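 Further: cells exposed to compound for 16 h before reading.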 The method in brief: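 HCT-116 cells (4000/well) rested 5 h at 37C, then got DMSO compounds by pin tool (217-fold dilution) for 16 h at 37C, 5% CO2. After the bla read, CellTiter-Glo was added and luminescence read at 30 min, room temperature.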

The nature of assay [15]: TOX21_p53_BLA_p4_viability: Viability Assessment in the Tox21 HCT-116 p53 Agonism Beta-lactamase Assay, Phase 4 (AID 2283597).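 Further: hits lower the luminescence signal meaning cytotoxicity.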 The method in brief: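 HCT-116 p53-bla cells, 4000/well, dosed after 5 h attachment and incubated 16 h at 37 °C, 5% CO2. Viability from CellTiter-Glo ATP luminescence after 30 min at room temperature, taken after the beta-lactamase read; loss of signal indicates cytotoxicity.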

Assay [16] is described as follows: ATG_M_19_TRANS: Attagene TRANS-FACTORIAL HepG2 Assay for M19 Transcription Factor (Internal Marker) (AID 2282974). As to conditions: HepG2 Attagene TRANS-FACTORIAL M19 internal marker reporter. The method in brief: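 Fluorescence of 6-FAM-labelled reporter cDNA fragments, separated by capillary electrophoresis, served as the readout. These derived from HepG2 cells carrying transfected GAL4-UAS reporter units after 24 h dosing, with DMSO as negative control.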

For assay [17], the target named is human Thyroid Receptor alpha (THRa1), THRA (gene 7067) (UniProt P10827). Description: ATG_THRa1_TRANS: Attagene TRANS-FACTORIAL HepG2 Assay for human Thyroid Receptor alpha (THRa1) (AID 2283014). The method in brief: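 HepG2 cells transiently transfected with chimeric NR-Gal4 and GAL4-UAS reporter units, dosed 24 h. Reporter mRNA quantified by RT-PCR, fluorescent labeling, HpaI digestion and capillary electrophoresis; gain-of-signal fit versus DMSO.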

Assay [18] deals with human RAR-related Orphan Receptor gamma (RORg), RORC (gene 6097) (UniProt P51449). Description: ATG_RORg_TRANS: Attagene TRANS-FACTORIAL HepG2 Assay for human RAR-related Orphan Receptor gamma (RORg) (AID 2283011). Summed up: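 HepG2 cells transiently transfected with GAL4-UAS reporter units and chimeric RORg-Gal4 construct; after 24 h chemical exposure, reporter mRNA measured by RT-PCR with fluorescent capillary electrophoresis, gain of signal fitted against DMSO.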

Assay [19] is described as follows: ACEA_ER_AUC_viability: ACEA Biosciences xCELLigence Real-Time Cell Analysis on Estrogen Receptor Agonism for Viability (AID 2283782).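 Further: continuous compound exposure with impedance area under curve over 80 h; hit means loss of impedance signal meaning reduced cell growth or viability.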 Summed up: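 T-47D human breast cells in phenol red-free RPMI1640 with 10% charcoal-stripped FBS were dosed with an 8-point 1:4 dilution series from 100 uM top final concentration, in duplicate. Impedance-based growth was followed for 80 h; AUC analysed versus DMSO.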

Assay [20] addresses human RAR-related Orphan Receptor beta (RORb), RORB (gene 6096) (UniProt Q92753). Description: ATG_RORb_TRANS: Attagene TRANS-FACTORIAL HepG2 Assay for human RAR-related Orphan Receptor beta (RORb) (AID 2283010). The method in brief: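 HepG2 cells were transiently transfected with multiplexed GAL4-UAS reporter units expressing chimeric nuclear receptor–GAL4 proteins, then dosed for 24 h. Reporter mRNA was quantified by RT-PCR with fluorescent labelling and capillary electrophoresis; gain of signal was fitted relative to DMSO.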

Results filed as inconclusive are left out. Calls of active or inactive are those of the source. How the source made its calls, unless noted: active means hit-call score of the fitted dose curve at least 0.9, where 1 is the maximum; inconclusive means response in the unintended direction; inactive means score below 0.9.

Sequence of Peroxisome proliferator-activated receptor gamma (Homo sapiens) (P37231 whole entry, looked up, the tested form may be a part): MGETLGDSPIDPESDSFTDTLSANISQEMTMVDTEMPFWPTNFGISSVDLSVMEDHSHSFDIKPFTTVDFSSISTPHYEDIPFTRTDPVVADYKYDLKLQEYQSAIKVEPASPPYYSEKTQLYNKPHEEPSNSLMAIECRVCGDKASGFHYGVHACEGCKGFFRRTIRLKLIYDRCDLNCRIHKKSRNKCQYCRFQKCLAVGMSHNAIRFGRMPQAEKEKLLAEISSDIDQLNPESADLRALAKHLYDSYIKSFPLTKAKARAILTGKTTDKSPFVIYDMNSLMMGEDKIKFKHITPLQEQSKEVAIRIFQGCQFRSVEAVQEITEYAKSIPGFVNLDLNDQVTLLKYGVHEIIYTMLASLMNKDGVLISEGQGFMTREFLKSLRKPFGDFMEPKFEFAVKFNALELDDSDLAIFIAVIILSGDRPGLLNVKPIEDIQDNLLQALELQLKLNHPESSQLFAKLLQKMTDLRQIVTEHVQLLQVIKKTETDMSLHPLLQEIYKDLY
Sequence of human Thyroid Receptor alpha (THRa1), THRA (gene 7067) (P10827 whole entry, looked up, the tested form may be a part): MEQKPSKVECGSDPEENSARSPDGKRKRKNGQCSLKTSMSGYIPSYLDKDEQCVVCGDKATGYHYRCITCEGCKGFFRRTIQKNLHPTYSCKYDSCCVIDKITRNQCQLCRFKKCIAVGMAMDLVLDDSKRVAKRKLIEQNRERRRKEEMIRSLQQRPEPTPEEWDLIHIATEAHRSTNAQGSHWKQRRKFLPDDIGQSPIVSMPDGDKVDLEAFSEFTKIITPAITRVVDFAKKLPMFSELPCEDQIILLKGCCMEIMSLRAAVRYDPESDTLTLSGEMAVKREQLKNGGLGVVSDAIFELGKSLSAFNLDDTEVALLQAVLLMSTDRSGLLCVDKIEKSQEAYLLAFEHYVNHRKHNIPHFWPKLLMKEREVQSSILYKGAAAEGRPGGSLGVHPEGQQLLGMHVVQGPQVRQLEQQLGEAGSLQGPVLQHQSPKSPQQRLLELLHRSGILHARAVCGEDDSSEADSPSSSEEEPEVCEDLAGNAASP
Sequence of human Vitamin D Receptor (VDR), VDR (gene 7421) (P11473 whole entry, looked up, the tested form may be a part): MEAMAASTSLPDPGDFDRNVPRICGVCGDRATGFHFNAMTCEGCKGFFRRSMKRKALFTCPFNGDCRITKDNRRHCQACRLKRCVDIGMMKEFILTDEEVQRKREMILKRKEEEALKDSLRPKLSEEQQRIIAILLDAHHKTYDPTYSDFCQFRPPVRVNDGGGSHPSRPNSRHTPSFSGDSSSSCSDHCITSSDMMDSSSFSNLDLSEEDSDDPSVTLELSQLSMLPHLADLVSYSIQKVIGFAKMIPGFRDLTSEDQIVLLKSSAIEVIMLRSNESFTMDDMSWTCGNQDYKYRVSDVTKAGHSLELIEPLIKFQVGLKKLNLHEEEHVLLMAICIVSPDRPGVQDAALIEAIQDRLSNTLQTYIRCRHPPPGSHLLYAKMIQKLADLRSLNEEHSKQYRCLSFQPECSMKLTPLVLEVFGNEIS
Sequence of Nuclear receptor subfamily 4 group A member 2 (Homo sapiens) (P43354 whole entry, looked up, the tested form may be a part): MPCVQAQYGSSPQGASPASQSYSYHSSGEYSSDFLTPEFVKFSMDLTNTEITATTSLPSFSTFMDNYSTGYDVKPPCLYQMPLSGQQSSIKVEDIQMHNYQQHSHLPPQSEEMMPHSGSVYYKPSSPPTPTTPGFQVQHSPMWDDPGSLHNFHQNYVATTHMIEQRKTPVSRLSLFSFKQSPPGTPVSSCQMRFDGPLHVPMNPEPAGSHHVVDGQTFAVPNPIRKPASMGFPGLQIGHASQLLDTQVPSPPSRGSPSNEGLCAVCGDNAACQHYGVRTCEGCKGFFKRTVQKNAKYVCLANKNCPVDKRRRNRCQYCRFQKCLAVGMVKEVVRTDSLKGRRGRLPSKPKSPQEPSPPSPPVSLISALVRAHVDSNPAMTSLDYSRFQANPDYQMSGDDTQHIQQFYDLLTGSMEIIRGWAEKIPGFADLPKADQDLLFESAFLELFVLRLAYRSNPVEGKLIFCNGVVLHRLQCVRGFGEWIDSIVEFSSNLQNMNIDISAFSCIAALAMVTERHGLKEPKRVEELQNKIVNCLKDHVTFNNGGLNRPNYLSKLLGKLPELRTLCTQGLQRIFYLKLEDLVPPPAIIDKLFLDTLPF
Sequence of human Peroxisome Proliferator-activated Receptor alpha (PPARa), PPARA (gene 5465) (Q07869 whole entry, looked up, the tested form may be a part): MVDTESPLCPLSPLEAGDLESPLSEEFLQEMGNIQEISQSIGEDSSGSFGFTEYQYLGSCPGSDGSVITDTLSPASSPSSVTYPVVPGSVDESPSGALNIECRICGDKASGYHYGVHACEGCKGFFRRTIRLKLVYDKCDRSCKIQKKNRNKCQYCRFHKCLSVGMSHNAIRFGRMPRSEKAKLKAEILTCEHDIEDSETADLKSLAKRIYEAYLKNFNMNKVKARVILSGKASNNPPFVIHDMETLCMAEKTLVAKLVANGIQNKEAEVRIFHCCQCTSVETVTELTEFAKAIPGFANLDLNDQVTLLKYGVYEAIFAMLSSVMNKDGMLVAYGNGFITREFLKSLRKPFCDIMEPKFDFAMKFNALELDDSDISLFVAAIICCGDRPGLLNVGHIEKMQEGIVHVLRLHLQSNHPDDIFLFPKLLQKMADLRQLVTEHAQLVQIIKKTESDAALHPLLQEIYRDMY
Sequence of human RAR-related Orphan Receptor gamma (RORg), RORC (gene 6097) (P51449 whole entry, looked up, the tested form may be a part): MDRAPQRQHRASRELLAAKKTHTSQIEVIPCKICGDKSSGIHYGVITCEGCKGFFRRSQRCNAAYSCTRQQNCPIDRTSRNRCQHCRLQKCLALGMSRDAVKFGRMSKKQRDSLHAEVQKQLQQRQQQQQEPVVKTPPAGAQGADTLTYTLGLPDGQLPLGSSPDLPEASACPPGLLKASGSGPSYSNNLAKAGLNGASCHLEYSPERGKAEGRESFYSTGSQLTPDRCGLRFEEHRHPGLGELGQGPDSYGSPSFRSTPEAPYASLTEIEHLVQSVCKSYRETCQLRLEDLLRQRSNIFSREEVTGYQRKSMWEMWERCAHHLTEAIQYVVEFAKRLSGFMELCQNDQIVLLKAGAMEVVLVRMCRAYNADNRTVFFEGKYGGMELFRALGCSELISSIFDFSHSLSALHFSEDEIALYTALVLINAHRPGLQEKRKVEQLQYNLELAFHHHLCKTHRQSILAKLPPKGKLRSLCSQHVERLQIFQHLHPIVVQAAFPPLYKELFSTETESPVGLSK
Sequence of Oxysterols receptor LXR-alpha (Homo sapiens) (Q13133 whole entry, looked up, the tested form may be a part): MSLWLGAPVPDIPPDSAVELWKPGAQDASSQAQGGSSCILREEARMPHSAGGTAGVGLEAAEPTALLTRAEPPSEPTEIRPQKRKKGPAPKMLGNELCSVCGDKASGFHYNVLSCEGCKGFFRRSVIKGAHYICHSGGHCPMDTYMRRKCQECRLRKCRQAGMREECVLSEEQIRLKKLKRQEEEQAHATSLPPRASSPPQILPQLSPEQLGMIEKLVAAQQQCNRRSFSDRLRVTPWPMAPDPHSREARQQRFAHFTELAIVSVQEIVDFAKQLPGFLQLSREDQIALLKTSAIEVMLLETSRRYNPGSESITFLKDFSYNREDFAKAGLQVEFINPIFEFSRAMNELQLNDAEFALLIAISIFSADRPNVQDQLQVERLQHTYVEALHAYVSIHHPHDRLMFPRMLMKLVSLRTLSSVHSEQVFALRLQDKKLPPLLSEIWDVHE
Sequence of human Peroxisome Proliferator-activated Receptor delta (PPARd), PPARD (gene 5467) (Q03181 whole entry, looked up, the tested form may be a part): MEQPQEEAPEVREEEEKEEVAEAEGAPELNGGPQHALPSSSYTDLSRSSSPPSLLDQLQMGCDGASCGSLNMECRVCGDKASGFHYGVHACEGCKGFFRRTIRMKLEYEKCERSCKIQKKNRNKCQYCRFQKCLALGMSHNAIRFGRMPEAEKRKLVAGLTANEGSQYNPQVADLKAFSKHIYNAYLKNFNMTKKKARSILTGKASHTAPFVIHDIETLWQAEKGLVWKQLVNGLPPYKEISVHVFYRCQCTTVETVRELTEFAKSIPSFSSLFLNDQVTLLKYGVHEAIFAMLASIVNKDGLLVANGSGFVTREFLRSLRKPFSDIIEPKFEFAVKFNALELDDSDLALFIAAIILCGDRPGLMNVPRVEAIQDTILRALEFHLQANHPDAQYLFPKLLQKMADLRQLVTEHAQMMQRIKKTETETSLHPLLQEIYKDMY
Sequence of Nuclear receptor subfamily 1 group I member 3 (Homo sapiens) (Q14994 whole entry, looked up, the tested form may be a part): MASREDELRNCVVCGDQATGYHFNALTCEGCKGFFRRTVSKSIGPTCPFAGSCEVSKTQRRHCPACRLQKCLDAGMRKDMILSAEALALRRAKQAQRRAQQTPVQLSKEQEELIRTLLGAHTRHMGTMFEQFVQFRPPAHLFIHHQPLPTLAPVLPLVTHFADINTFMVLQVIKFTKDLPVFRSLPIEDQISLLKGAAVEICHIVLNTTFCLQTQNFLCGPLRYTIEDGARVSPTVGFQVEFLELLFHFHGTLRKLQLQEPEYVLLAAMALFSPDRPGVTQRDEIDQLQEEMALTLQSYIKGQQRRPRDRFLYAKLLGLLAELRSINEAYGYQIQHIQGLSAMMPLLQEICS
Sequence of Bile acid receptor (Homo sapiens) (Q96RI1 whole entry, looked up, the tested form may be a part): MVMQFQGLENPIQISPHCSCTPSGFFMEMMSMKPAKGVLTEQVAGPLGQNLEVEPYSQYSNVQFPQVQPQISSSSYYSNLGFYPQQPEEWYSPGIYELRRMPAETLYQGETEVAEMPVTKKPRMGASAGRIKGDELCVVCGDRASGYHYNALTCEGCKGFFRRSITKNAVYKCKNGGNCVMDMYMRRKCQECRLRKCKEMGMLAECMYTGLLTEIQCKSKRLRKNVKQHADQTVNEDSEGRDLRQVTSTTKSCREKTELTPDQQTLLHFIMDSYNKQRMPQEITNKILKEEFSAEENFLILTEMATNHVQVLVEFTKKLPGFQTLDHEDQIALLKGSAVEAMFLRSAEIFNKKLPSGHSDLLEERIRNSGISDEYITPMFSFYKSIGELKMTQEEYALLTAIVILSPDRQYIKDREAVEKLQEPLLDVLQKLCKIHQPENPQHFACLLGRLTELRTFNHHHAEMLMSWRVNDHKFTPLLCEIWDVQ

A word on the AC50: it is the concentration giving half of the maximal activity seen. For `CCCCCCCCCCCCCCCCCC[N+](C)(C)C`, the AC50 in assay [1] is 45.2 µM (active); in [3] it was 6.2 µM (active); in [5] it was 15.4 µM (active); in [6] it was 11.8 µM (active); in [7], 15.9 µM (active); in assay [10] it was 40.9 µM (active). In addition, the AC50 in assay [12] was 32.7 µM (active); in [14], 46.2 µM (active); in [15] it was 65.7 µM (active). The result in [2], in assay [4], in [8], in assay [9], in [11] and in [13] was inactive.
Take `CC(=O)c1nccs1`: the outcome in assay [3], in assay [4], in assay [16], in assay [6], in assay [8] and in assay [12] was inactive. In addition, the outcome in [17] was inactive.
On to `Cc1cc(C)c(S(=O)(=O)O)cc1N=Nc1cc(S(=O)(=O)O)c2ccccc2c1O`, for which the outcome in assay [3], in [4], in assay [5], in assay [8], in assay [10] and in assay [12] was inactive. In addition, the compound was called inactive in assay [18], in [17], in assay [13], in [14] and in assay [19].
On to `O=C(O)c1cc(Cl)cc(Cl)c1O`, for which the compound was classed as inactive in assay [3], in assay [16], in [5], in [9], in assay [10] and in assay [11]. The outcome in assay [20], in [18], in assay [17], in [13], in [15] and in [19] was inactive. The AC50 in [12] is 100 µM (active).
For `COc1ccccc1OCC(O)CO` (centres undefined), the outcome in [3], in assay [16], in assay [9], in assay [10], in assay [11] and in assay [18] was inactive. For the same compound, the compound was called inactive in [17] and in [19].
`CCCN[C@H]1CCc2nc(N)sc2C1`: the compound was called inactive in assay [2], in [16], in [8], in [13] and in assay [15].

Source of the values: PubChem BioAssay (EPA / NIEHS).
